Only some compounds are listed: those with a hit (about 19% of all), similar ones and a draw of the others.
DT40 TDP1 CPT = DT40-hTDP1 cell growth loss with CPT. 420,000 tested, 12% active. chicken DT40 Tdp1-/-;hTDP1 cells + 20 nM CPT, ATP luminescence, 48 h. Potency, µM (highest dose often 46.2 µM), actives largely listed as inhibitors; note: nearly all actives have a fitted effect of over 55% in size
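Chicken DT40 Tdp1-/- cells complemented with human TDP1, 400 cells/well, exposed to compounds plus 20 nM camptothecin for at least 48 h at 37 C; viability read as ATP content by CellTiter-Glo luminescence.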
ASM inhibitor = human S-ASM enzyme inhibition. placental ASM, HMU-PC fluorogenic substrate, 60 min. 340,000 tested, 0.006% active. P17405. Potency, µM (doses to about 57.5 µM), usual class: inhibitors. AID 504937
Target sequence (P17405 47-631 limits assumed): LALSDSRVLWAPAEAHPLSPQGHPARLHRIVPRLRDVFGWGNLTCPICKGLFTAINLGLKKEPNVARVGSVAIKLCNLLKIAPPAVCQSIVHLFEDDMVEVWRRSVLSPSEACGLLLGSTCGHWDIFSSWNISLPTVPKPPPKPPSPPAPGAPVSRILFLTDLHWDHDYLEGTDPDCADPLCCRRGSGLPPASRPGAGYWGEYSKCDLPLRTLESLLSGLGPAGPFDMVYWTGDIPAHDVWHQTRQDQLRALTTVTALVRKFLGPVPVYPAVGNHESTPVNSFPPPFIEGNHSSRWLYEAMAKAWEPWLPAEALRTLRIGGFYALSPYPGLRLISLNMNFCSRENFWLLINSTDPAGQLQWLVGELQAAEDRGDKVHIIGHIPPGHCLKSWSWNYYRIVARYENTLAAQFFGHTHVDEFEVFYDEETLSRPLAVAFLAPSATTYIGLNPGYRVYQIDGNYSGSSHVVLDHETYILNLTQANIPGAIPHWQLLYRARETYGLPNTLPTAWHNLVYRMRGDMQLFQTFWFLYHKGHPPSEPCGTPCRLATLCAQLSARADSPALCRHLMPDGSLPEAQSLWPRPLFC
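qHTS format. ASM enzyme prepared from human placenta hydrolyses the fluorogenic substrate HMU-PC0 (9 uM final) over 60 min at 37 °C after a 10 min compound preincubation.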
DT40 TDP1 no CPT = qHTS for Inhibitors of human tyrosyl-DNA phosphodiesterase 1 (TDP1): qHTS in cells in absence of CPT; DT40 Tdp1-/- hTDP1 cells, no CPT, ATP luminescence, 48 h; Potency, µM (doses to about 46.2 µM), usual class: inhibitors; 420,000 tested, 15% active; AID 686978, 2013; note: nearly all actives have a fitted effect of over 55% in size
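Cells were dispensed at 400 per well, compounds added by pin tool, plates incubated ≥48 hr at 37 °C, then CellTiter-Glo added for 30 min at room temperature before luminescence reading. Line: DT40 Tdp1-/- complemented with hTDP1; camptothecin omitted.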
IL-1B inflam inh = blocks inflammasome-driven IL-1 beta release. THP-1 LPS/ATP IL-1B secretion, AlphaLISA, 16 h; stronger effect = lower value. activity change, % at 57.5 µM. 360,000 tested, 4.7% active. AID 743279; in the data active = activity change below about -50%; inconclusive = mostly about -30% to -49%
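THP-1 cells pretreated 1 hr with compounds (up to 57.5 uM final), then stimulated with LPS (250 ng/mL final) plus ATP (1.25 mM final); secreted IL-1B measured by AlphaLISA after 16 hr, decreased signal indicating inhibition.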
TGFb SMAD3 inh = blocks TGF-b signaling; AID 588855; HepG2 CAGA-GFP TGF-b/SMAD3 reporter, GFP fluorescence, 18 h; TGF-beta stimulated, 500 pg/mL final; 410,000 tested, 1.2% active; Potency, µM (titrated, usually from 46.1 µM), hits mostly inhibitors; note: nearly all actives have a fitted effect of over 65% in size
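Inhibition was scored as loss of TGF-beta-induced (500 pg/mL final, 18 hours, 37 degrees C) GFP in HEPG2 cells carrying a CAGA-GFP reporter, in DMEM with 1% FBS. Well GFP was summed per cell; Activity was normalised to unstimulated and stimulated DMSO wells, then concentration-response fitting.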
HepG2 tox = kills HepG2 cells in TGF-b inhibitor counter-screen. HepG2 CAGA-GFP viability, ATP luminescence, 18 h. Potency, µM (series often up to 46.1 µM), most hits filed as cytotoxic. 410,000 tested, 0.76% active. AID 588856
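HepG2 CAGA-GFP cells (1000/well, DMEM with 1% FBS) received compound, then TGF-beta at 500 pg/mL final, and were incubated 18 hours at 37 degrees C. Viability was read by CellTiter-Glo luminescence. Media-only wells were set as complete cell-killing and DMSO as no toxicity.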
Numbers stand for hits; 0 = inactive; ? = inconclusive; - = not tested or not shown; [ ] = remark or other dose. Unless noted, calls come from the whole dose curve; as a rule, active = well fitted curve in the direction sought with a large enough effect; inconclusive = small, poorly fitted or top-dose-only effect, or another doubt; inactive = no such curve, though single readings can be large; an effect the other way counts as inactive or inconclusive.

SMILES | DT40 TDP1 CPT | ASM inhibitor | DT40 TDP1 no CPT | IL-1B inflam inh | TGFb SMAD3 inh | HepG2 tox
CCCCC(CC)CNC(=O)C1CCC(CNS(=O)(=O)c2cccc3nsnc23)CC1 (stereo unspecified) | ? | - | 20.6µM | - | 0 | 0
COC(=O)C1=C(C)N(c2ccc(Cl)cc2)/C(=C/c2cccs2)C1=O | ? | 0 | 13µM | 0 | 0 | 0
Cc1cccc(N2CCN(c3cc(C)nc4nnnn34)CC2C)c1 (stereo unspecified) | 0 | 0 | 0 | 0 | 0 | 0
COc1ccc(C(=O)Nc2cccc(C)n2)cc1S(=O)(=O)N1CCCc2ccccc21 | ? | 0 | 16µM | ? | 0 | 0
c1ccc(C2=Nc3c(ccc4ccccc34)C(c3ccncc3)=NN2)cc1 | 8.2µM | 0 | 21µM | 0 | ? | 0
CC(=O)c1cccc(Nc2ccc(-c3ccccc3F)nn2)c1 | 0 | 0 | 0 | 0 | 0 | 0
FC(F)(F)c1cnc2c(c1)[nH]c(=S)n2-c1ccc(Cl)cc1 | 21µM | 0 | ? | 0 | ? | 0
CC1(C)CC(NC(=O)c2ccc(Cl)c(S(=O)(=O)N(Cc3ccccc3)c3ccccc3)c2)CC(C)(C)N1 | ? | 0 | ? | -110.1 | ? | 17.8µM
CC(=O)N1CCCc2ccc(NS(=O)(=O)c3cccc(Cl)c3)cc21 | 0 | - | 0 | - | 0 | 0
COc1ccc(N2CCN(C(=O)c3ccc(Nc4nc5ccccc5n5nnnc45)cc3)CC2)cc1 | ? | - | ? | - | 0 | 0
CCc1oc(C(=O)OC)cc1CSC(=N)N | ? | 0 | ? | -86.6 | 0 | 15.8µM
COc1ccccc1NS(=O)(=O)c1cc(NC(=O)c2cccs2)ccc1N1CCOCC1 | 7.3µM | 0 | 2.6µM | 0 | 0 | 0
COCCC1CCCCN1C(=O)c1ccc(OC2CCN(C(C)=O)CC2)c(OC)c1 (stereo unspecified) | 0 | 0 | 0 | 0 | 0 | 0
Cc1cccc2cc(-c3nc(-c4cccs4)no3)c(=O)oc12 | 0 | - | 0 | - | 0 | 0
CC(C)N1CCc2c(sc(NC(=O)C3CCCCC3)c2C(N)=O)C1 | ? | 0 | ? | -55 | 0 | 0
O=C(COC(=O)c1ccc(Cl)c(S(=O)(=O)N2CCCC2)c1)NCc1ccccc1 | ? | 0 | 0 | 0 | 0 | 0
CN(C)c1ccc(/C=C2\SC(N3CCCCC3)=NC2=O)cc1 | ? | 0 | ? | 0 | 0 | 0
CN1CCCc2ccccc21 | 0 | - | 0 | - | 0 | 0
CC(=O)Nc1cc(-c2ccc(C(=O)N3CCOCC3)cc2)cn2c(-c3cccc(C(F)(F)F)c3)cnc12 | ? | - | 15µM | 0 | 0 | 0
CC(C)n1c(SCC(=O)Nc2nc3c(s2)CCCC3)nc2c1c(=O)n(C)c(=O)n2C | 12µM | 0 | 2.9µM | ? | 0 | 0
CCCCn1c(=O)n(C)c(=O)c2c(C(F)(F)F)cc(-c3ccncc3)nc21 | 18µM | 0 | 11µM | 0 | 0 | 0
CCOCCCNC(=S)N(CCCN(C)C)Cc1cc2cc3c(cc2[nH]c1=O)OCCO3 | 0 | 0 | 0 | ? | 0 | 0
Cc1cc(-n2c(C)cc(C(=S)N3CCOCC3)c2C)ccc1Br | 14.6µM | 0 | 16.4µM | ? | 0 | 0
CCc1nc2c(OCc3cccc(Cl)c3)cccn2c1N(C)C(=O)C1CC1 | 16µM | - | ? | 0 | 0 | 0
CCC(=O)c1ccccc1OCCCN1CCC(Cc2ccccc2)CC1 | ? | 0 | ? | -89 | ? | 0
SMILES | DT40 TDP1 CPT | ASM inhibitor | DT40 TDP1 no CPT | IL-1B inflam inh | TGFb SMAD3 inh | HepG2 tox
NCCCCN | 0 | - | 0 | - | - | -
CCCC[n+]1ccn(C2=C([O-])c3ccccc3C(=O)/C2=N\S(=O)(=O)c2ccc(Cl)cc2)c1 | 8.2µM | 0 | 9.2µM | 0 | 10µM | 11.2µM
COc1ncnc2c1ncn2CCCNCC(c1ccccc1)c1ccccc1 | 23µM | - | 18µM | 0 | 0 | 0
CCn1c(SCC(=O)N2CCc3ccccc32)nnc1-c1c[nH]c2ccccc12 | ? | 0 | 21µM | 0 | 0 | 0
COc1cc2c(cc1NC(=O)C(C)Oc1ccccc1)oc1ccccc12 (stereo unspecified) | 15µM | - | ? | - | 0 | 0
CCN(CC)CCCNC(=O)c1c2c(nc3ccccc13)C(=O)N(C1CCCCC1)C2 | 0 | - | 0 | - | 0 | 0
CCN1CCN(Cc2ccc(NC(=O)c3ccc(C)c(NC(=O)c4nccnc4N)c3)cc2C(F)(F)F)CC1 | ? | 0 | 21µM | -93 | ? | 0
CC(=O)c1ccc(N2CCN(C(=O)/C=C/c3ccc4ccccc4n3)CC2)cc1 | ? | 0 | 15µM | 0 | 0 | 0
COc1ccc(S(=O)(=O)N2CCN(C)CC2)cc1NC(=O)c1ccccc1C | 0 | 0 | 0 | 0 | 0 | 0
CC1CCC(NC(=O)c2ccc(NC(=O)CC3SC(N4CCCC4)=NC3=O)cc2)CC1 (stereo unspecified) | ? | - | ? | 0 | 0 | 0
COCCN(C(=O)COC(=O)CNC(=O)c1ccc(C)cc1)c1c(N)n(Cc2ccccc2)c(=O)[nH]c1=O | 0 | 0 | 0 | 0 | 0 | 0
COc1ccc([C@H]2C[C@H](O)[C@@H](n3cc(-c4ccc(F)cc4)nn3)CN2C(=O)c2cccs2)cc1 | ? | - | ? | 0 | 0 | 0
CCN1C(N(C)CCc2c[nH]c3ccccc23)=N[C@@H](c2cccc(C(F)(F)F)c2)C(C(=O)OC)=C1C | 9.2µM | 0 | 23.1µM | ? | ? | 0
CN(Cc1cc(Br)cc(Br)c1N)C1CCCCC1 | ? | - | 9.44µM | - | - | -
Cc1ccc(-c2noc(C3CCCN(S(=O)(=O)c4ccc5ccccc5c4)C3)n2)o1 (stereo unspecified) | ? | 0 | 0 | ? | 0 | 0
Cc1ccc(S(=O)(=O)c2nnn3c2nc(N2CCCC2)c2sccc23)cc1 | 0 | - | 0 | - | 0 | 0
COc1ccc(-c2ccccc2)c2oc(-c3ccco3)cc(=O)c12 | 0 | 0 | ? | 0 | 0 | 0
COc1ccc(Br)cc1C(=O)Nc1ccc(Cc2ccncc2)cc1 | ? | 0 | ? | ? | 0 | 0
CCCOc1c(OC)cccc1C1CC(=O)Nc2cc3c(cc21)OCO3 (stereo unspecified) | ? | 0 | 21µM | 0 | 0 | 0
CC(=O)Nc1cc(-c2ccc(C(=O)N3CCOCC3)cc2)cn2c(-c3ccccc3)cnc12 | ? | - | ? | 0 | 0 | 0
CCOC(=O)/C=C/C(=O)Nc1ccc(S(=O)(=O)Nc2c(C)cc(C)cc2C)cc1 | 7.3µM | 0 | 16µM | -72 | ? | 0
